PubChem BioAssay (Tox21)
Records with an inconclusive call do not appear. Calls of active or inactive are those of the source. The call rests on the fitted dose curve; in most records, active means well fitted curve in the direction sought with a large enough effect in the repeat runs; inconclusive means weak or mixed curves; inactive means no such curve, though single readings can be large; an effect the other way counts as inactive or inconclusive.

Experiments:
[1] = qHTS RealTime-Glo MT Cell Viability Assay in HepG2 cells - 8 hour (AID 1224873); further: nearly all actives have a fitted effect of over 55% in size
Procedure, shortened: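 HepG2 cells mixed with RealTime-Glo MT reagents (NanoLuc plus cell-permeant prosubstrate) were seeded at 600 cells/well, incubated 5 h at 37 C/5% CO2, then pinned with compounds in DMSO; nonlytic luminescence tracked viability during 40 h treatment.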

[2] = A CellTox Green Cytotoxicity Assay to monitor cytotoxicity in HEK293 cells - 24 hour (AID 1224875); further: series mostly up to about 77 µM; nearly all actives have a fitted effect of over 45% in size
Procedure, shortened: (§1)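 Nonlytic real-time cytotoxicity: HEK293 + CellTox Green reagent plated, 5 h preincubation, pintool compound addition (23 nL in DMSO), 37 C for 40 h, fluorescence measured at successive time points.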

[3] = A CellTox Green Cytotoxicity Assay to monitor cytotoxicity in HepG2 cells - 16 hour (AID 1224876); further: nearly all actives have a fitted effect of over 45% in size; further: potency means the concentration at half of the fitted maximal effect
Procedure, shortened: (§2)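 Read-out is fluorescence of a cyanine dye excluded from live cells that stains DNA of dead HepG2 cells, with signal proportional to cytotoxicity. Plates were read at 0, 8, 16, 24, 32 and 40 h after compound addition.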

[4] = qHTS RealTime-Glo MT Cell Viability Assay in HepG2 cells - 32 hour (AID 1224877); further: nearly all actives have a fitted effect of over 55% in size
Procedure, shortened: (§3)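 Tox21 10K library screened in qHTS format on HepG2 cells carrying RealTime-Glo reagents. Compounds were added after a 5 h preincubation, and the luminescent signal from continuous culture was measured repeatedly during 40 h treatment.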

[5] = A CellTox Green Cytotoxicity Assay to monitor cytotoxicity in HepG2 cells - 24 hour (AID 1224878); further: nearly all actives have a fitted effect of over 45% in size; further: potency means the concentration at half of the fitted maximal effect
Procedure, shortened: as §2

[6] = A CellTox Green Cytotoxicity Assay to monitor cytotoxicity in HepG2 cells - 40 hour (AID 1224879); further: nearly all actives have a fitted effect of over 40% in size; further: potency means the concentration at half of the fitted maximal effect
Procedure, shortened: as §2

[7] = qHTS RealTime-Glo MT Cell Viability Assay in HEK293 cells - 0 hour (AID 1224880); further: top concentration of the series differs between compounds; nearly all actives have a fitted effect of over 45% in size
Procedure, shortened: (§4)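 Cells were seeded together with NanoLuc luciferase and a prosubstrate that viable cells reduce to a luciferase substrate. After a 5 h incubation at 37 C/5% CO2, compounds were added and luminescence was measured repeatedly during 40 h of treatment.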

[8] = A CellTox Green Cytotoxicity Assay to monitor cytotoxicity in HEK293 cells - 32 hour (AID 1224881); further: nearly all actives have a fitted effect of over 40% in size
Procedure, shortened: as §1

[9] = A CellTox Green Cytotoxicity Assay to monitor cytotoxicity in HepG2 cells - 0 hour (AID 1224882); further: nearly all actives have a fitted effect of over 35% in size
Procedure, shortened: as §2

[10] = A CellTox Green Cytotoxicity Assay to monitor cytotoxicity in HepG2 cells - 32 hour (AID 1224883); further: nearly all actives have a fitted effect of over 50% in size; further: potency means the concentration at half of the fitted maximal effect
Procedure, shortened: as §2

[11] = A CellTox Green Cytotoxicity Assay to monitor cytotoxicity in HEK293 cells - 8 hour (AID 1224884); further: nearly all actives have a fitted effect of over 35% in size
Procedure, shortened: as §1

[12] = qHTS RealTime-Glo MT Cell Viability Assay in HepG2 cells - 16 hour (AID 1224885); further: nearly all actives have a fitted effect of over 50% in size
Procedure, shortened: as §3

[13] = qHTS RealTime-Glo MT Cell Viability Assay in HEK293 cells - 24 hour (AID 1224886); further: nearly all actives have a fitted effect of over 50% in size; further: potency means the concentration at half of the fitted maximal effect
Procedure, shortened: (§5)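 Luminescence generated by NanoLuc from substrate produced by living HEK293 cells served as the viability signal. Each value reflects the reading at its stated time point during continuous 40 h compound exposure at 37 C.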

[14] = qHTS RealTime-Glo MT Cell Viability Assay in HEK293 cells - 8 hour (AID 1224887); further: top concentration of the series differs between compounds; nearly all actives have a fitted effect of over 50% in size
Procedure, shortened: as §4

[15] = A CellTox Green Cytotoxicity Assay to monitor cytotoxicity in HEK293 cells - 16 hour (AID 1224888); further: nearly all actives have a fitted effect of over 35% in size
Procedure, shortened: as §1

[16] = qHTS RealTime-Glo MT Cell Viability Assay in HepG2 cells - 0 hour (AID 1224889); further: nearly all actives have a fitted effect of over 50% in size
Procedure, shortened: as §3

[17] = qHTS RealTime-Glo MT Cell Viability Assay in HEK293 cells - 16 hour (AID 1224872)
Procedure, shortened: as §5

[18] = qHTS RealTime-Glo MT Cell Viability Assay in HEK293 cells - 40 hour (AID 1224874); settings: RealTime-Glo luminescence; max response: stronger effect = lower value; further: nearly all actives have a fitted effect of over 50% in size; further: potency means the concentration at half of the fitted maximal effect
Procedure, shortened: as §4

[19] = A CellTox Green Cytotoxicity Assay to monitor cytotoxicity in HepG2 cells - 8 hour (AID 1224890); further: nearly all actives have a fitted effect of over 45% in size
Procedure, shortened: as §2
On the % scale 0 is the no-effect control and ±100 the full control effect.

CN(C)CCc1ccc(O)cc1
inactive: Potency [1] | Potency [2] | Potency [3] | Potency [4] | Potency [5] | Potency [6] | outcome [7] | Potency [8] | outcome [9] | Potency [10] | Potency [11] | Potency [12] | Potency [13] | Potency [14] | Potency [15] | Potency [16]

COC(C)(C)C
inactive: Potency [17] | max response [18] 6.3% | Potency [2] | Potency [3] | Potency [5] | Potency [6] | outcome [7] | Potency [8] | outcome [9] | Potency [10] | Potency [11] | Potency [12] | Potency [13] | Potency [14] | Potency [15] | Potency [19]

C[N+](C)=CCl
inactive: Potency [17] | max response [18] 17.5% | Potency [2] | Potency [3] | Potency [4] | Potency [5] | Potency [6] | outcome [7] | Potency [8] | outcome [9] | Potency [10] | Potency [11] | Potency [12] | Potency [13] | Potency [14] | Potency [15] | Potency [16] | Potency [19]

OC(c1ccc(F)cc1)(c1cncnc1)c1ccccc1Cl (stereo not drawn)
inactive: Potency [1] | max response [18] -29.2% | Potency [2] | Potency [3] | Potency [5] | Potency [6] | outcome [7] | outcome [9] | Potency [10] | Potency [11] | Potency [12] | Potency [13] | Potency [14] | Potency [15] | Potency [16] | Potency [19]

CCCCc1ccc(O)cc1
active: Potency [18] 15.5 µM | Potency [3] 21.8 µM | Potency [5] 21.8 µM | Potency [6] 21.8 µM | Potency [10] 21.8 µM | Potency [13] 19.5 µM
inactive: Potency [1] | Potency [2] | Potency [4] | outcome [7] | Potency [8] | outcome [9] | Potency [11] | Potency [12] | Potency [19]

Nc1n[nH]c(N)n1
inactive: Potency [17] | Potency [1] | Potency [2] | Potency [3] | Potency [5] | Potency [6] | outcome [7] | Potency [8] | outcome [9] | Potency [10] | Potency [11] | Potency [12] | Potency [14] | Potency [15] | Potency [16] | Potency [19]

CNC(=O)Oc1cccc(C(C)C)c1
inactive: Potency [17] | Potency [2] | Potency [3] | Potency [4] | Potency [5] | Potency [6] | outcome [7] | Potency [8] | outcome [9] | Potency [10] | Potency [11] | Potency [12] | Potency [13] | Potency [14] | Potency [19]

CCOP(=S)(OCC)SCSc1ccc(Cl)cc1
inactive: Potency [1] | max response [18] -2.07% | Potency [2] | Potency [3] | Potency [4] | Potency [5] | Potency [6] | outcome [7] | Potency [8] | outcome [9] | Potency [10] | Potency [11] | Potency [12] | Potency [13] | Potency [14] | Potency [15] | Potency [16] | Potency [19]

CCOP(=S)(Oc1cnc(C(C)(C)C)nc1)OC(C)C (stereo not drawn)
inactive: Potency [17] | Potency [1] | Potency [2] | Potency [3] | Potency [4] | Potency [5] | Potency [6] | outcome [7] | outcome [9] | Potency [10] | Potency [11] | Potency [12] | Potency [13] | Potency [14] | Potency [16] | Potency [19]

CCOc1nc(C(Cl)(Cl)Cl)ns1
inactive: Potency [17] | Potency [1] | Potency [2] | Potency [3] | Potency [4] | Potency [5] | Potency [6] | outcome [7] | Potency [8] | Potency [10] | Potency [12] | Potency [13] | Potency [14] | Potency [15] | Potency [16] | Potency [19]

C1CCC(C2CCCCC2)CC1
inactive: Potency [17] | Potency [1] | Potency [2] | Potency [3] | Potency [5] | Potency [6] | outcome [7] | Potency [8] | Potency [10] | Potency [11] | Potency [12] | Potency [13] | Potency [14] | Potency [15] | Potency [16] | Potency [19]

ClC(Cl)C(Cl)Cl
inactive: Potency [17] | max response [18] 0.239% | Potency [2] | Potency [4] | outcome [7] | Potency [8] | outcome [9] | Potency [11] | Potency [12] | Potency [13] | Potency [14] | Potency [15] | Potency [16] | Potency [19]

[Cl][Sn]([Cl])([Cl])[Cl]
inactive: Potency [17] | Potency [1] | Potency [3] | Potency [4] | Potency [5] | Potency [6] | outcome [7] | outcome [9] | Potency [10] | Potency [11] | Potency [12] | Potency [14] | Potency [16] | Potency [19]

O=[N+]([O-])c1cccc2c([N+](=O)[O-])cccc12
active: Potency [18] 49.2 µM | Potency [13] 49.2 µM
inactive: Potency [2] | Potency [3] | Potency [4] | Potency [5] | Potency [8] | outcome [9] | Potency [10] | Potency [11] | Potency [12] | Potency [14] | Potency [15] | Potency [19]

Nc1cc(Cl)ccc1O
inactive: Potency [1] | max response [18] -11.2% | Potency [2] | Potency [3] | Potency [5] | Potency [6] | outcome [7] | Potency [8] | outcome [9] | Potency [10] | Potency [11] | Potency [12] | Potency [13] | Potency [15]

CC(C(=O)c1ccccc1)N(C)C (stereo not drawn)
inactive: Potency [17] | Potency [1] | Potency [2] | Potency [3] | Potency [5] | Potency [6] | outcome [7] | Potency [8] | outcome [9] | Potency [10] | Potency [12] | Potency [13] | Potency [14] | Potency [15] | Potency [16] | Potency [19]

CCNc1nc(NC(C)C)nc(OC)n1
inactive: Potency [17] | Potency [1] | Potency [2] | Potency [3] | Potency [4] | Potency [5] | Potency [6] | outcome [7] | Potency [8] | outcome [9] | Potency [10] | Potency [11] | Potency [12] | Potency [13] | Potency [14] | Potency [15] | Potency [16] | Potency [19]
